Potency and outcome data for 36 molecules are collected here from PubChem BioAssay (Tox21).

A short description of assay [1]: qHTS assay to identify small molecule agonists of the androgen receptor (AR) signaling pathway in the presence of an antagonist - cell viability counter screen (AID 1259379). Also: nearly all actives have a fitted effect of over 25% in size. Also: potency is read from the fitted curve at half-maximal effect. Put shortly:
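Seed MDA-kb2 at 3,000 cells/well; incubate 5 hr, 37C, 0% CO2. Add nilutamide to 3.0uM final, then pin compounds at 15 concentrations. Incubate 16 hr. Add CellTiter-Fluor at 15 hr, read fluorescence after 1 hr.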

A short description of assay [2]: qHTS assay to identify small molecule agonists of the estrogen receptor beta (ER-beta) signaling pathway - cell viability counter screen (AID 1259380). Also: nearly all actives have a fitted effect of over 30% in size. Also: potency is read from the fitted curve at half-maximal effect. The method, boiled down: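 CellTiter-Glo read, 30 min RT, same wells as bla assay; cells ER-beta-UAS-bla HEK293T; 16 hr compound, 37C; medium 2% charcoal-stripped FBS.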
The nature of assay [3]: qHTS assay to identify small molecule antagonists of the estrogen receptor beta (ER-beta) signaling pathway - cell viability counter screen (AID 1259382). Also: nearly all actives have a fitted effect of over 55% in size. Also: potency is read from the fitted curve at half-maximal effect. Put shortly:
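In this multiplexed counter screen, cells were seeded at 2,000 per well in medium with 2% charcoal-stripped FBS and incubated 6 hr before compound and 1nM final E2 were added. Sixteen hours later, ATP-based luminescence reported viability.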

Assay [4] in a line: qHTS assay to identify small molecule agonists or antagonists of the thyroid stimulating hormone receptor (TSHR) signaling pathway - wild type cell line counter screen (AID 1259384; calls by dose curve). The method, boiled down:
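Counter screen in untransfected Hek293: compounds (15-point titration, triplicate) plus phosphodiesterase inhibitor Ro20-1724 added after 18 h plating; 30 min RT. Intracellular cAMP via competitive d2/cryptate immunoassay, 1 h incubation.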

Assay [5] concerns the target Thyrotropin receptor (Homo sapiens) (UniProt P16473). Kind of assay: qHTS assay to identify small molecule antagonists of the thyroid stimulating hormone receptor (TSHR) signaling pathway (AID 1259385; calls by dose curve; also: nearly all actives have a fitted effect of over 20% in size). Put shortly:
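Antagonist mode: compound-treated TSHR-expressing HEK293 cells were stimulated with 1.5 ng/mL TSH (final) in presence of Ro20-1724 for 30 min at RT. HTRF cAMP detection after 1 h; each compound tested at 15 concentrations, triplicate.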

Assay [6] in a line: qHTS assay to identify small molecule agonists of the estrogen receptor alpha (ER-alpha) signaling pathway in the presence of an antagonist - cell viability counter screen (AID 1259386).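 Also: cells exposed to compounds for 22 h at 37 °C before the viability read; nearly all actives have a fitted effect of over 30% in size.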 Also: potency is read from the fitted curve at half-maximal effect. The method, boiled down:
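Viability counter screen using VM7Luc4E2 (full-length ER-alpha, four ERE-luciferase). The cells were treated with compounds alongside ICI-182,780 10.0nM for 22hr, and live-cell protease fluorescence was quantified with CellTiter-Fluor.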

Assay [7] addresses Estrogen receptor (Homo sapiens) (UniProt P03372). Kind of assay: qHTS assay to identify small molecule agonists of the estrogen receptor alpha (ER-alpha) signaling pathway in the presence of an antagonist (AID 1259383; calls by dose curve; also: nearly all actives have a fitted effect of over 15% in size; also: potency is read from the fitted curve at half-maximal effect). Put shortly:
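Stably transfected VM7Luc4E2 reporter cells, kept 5 days in charcoal-stripped serum, received ICI-182,780 at 10.0nM final before compound addition. Following 22hr incubation at 37C and 5% CO2, luciferase signal was read by luminescence.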

Assay [8] concerns the target Androgen receptor (Homo sapiens) (UniProt P10275). Kind of assay: qHTS assay to identify small molecule agonists of the androgen receptor (AR) signaling pathway in the presence of an antagonist (AID 1259381; calls by dose curve; also: nearly all actives have a fitted effect of over 15% in size). The method, boiled down:
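Test compounds at 15 concentrations were incubated for 16hr with MDA-kb2 reporter cells in presence of 3.0uM nilutamide (final). Signal: ONE-Glo luciferase luminescence.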

“And” between values parts separate entries of the source, which are not always exact repeats. Identical values can stand only once. Records with an inconclusive call do not appear. The source holds several records for some structures; these can differ, active in one and inactive in another. The source made the active and inactive calls. Unless noted, calls follow the shape of the dose curve; as a rule, active = well fitted curve in the direction sought with a large enough effect in the repeat runs; inconclusive = weak or mixed curves; inactive = no such curve, though single readings can be large; an effect the other way counts as inactive or inconclusive.

Estrogen receptor (Homo sapiens), sequence (P03372 whole entry, looked up): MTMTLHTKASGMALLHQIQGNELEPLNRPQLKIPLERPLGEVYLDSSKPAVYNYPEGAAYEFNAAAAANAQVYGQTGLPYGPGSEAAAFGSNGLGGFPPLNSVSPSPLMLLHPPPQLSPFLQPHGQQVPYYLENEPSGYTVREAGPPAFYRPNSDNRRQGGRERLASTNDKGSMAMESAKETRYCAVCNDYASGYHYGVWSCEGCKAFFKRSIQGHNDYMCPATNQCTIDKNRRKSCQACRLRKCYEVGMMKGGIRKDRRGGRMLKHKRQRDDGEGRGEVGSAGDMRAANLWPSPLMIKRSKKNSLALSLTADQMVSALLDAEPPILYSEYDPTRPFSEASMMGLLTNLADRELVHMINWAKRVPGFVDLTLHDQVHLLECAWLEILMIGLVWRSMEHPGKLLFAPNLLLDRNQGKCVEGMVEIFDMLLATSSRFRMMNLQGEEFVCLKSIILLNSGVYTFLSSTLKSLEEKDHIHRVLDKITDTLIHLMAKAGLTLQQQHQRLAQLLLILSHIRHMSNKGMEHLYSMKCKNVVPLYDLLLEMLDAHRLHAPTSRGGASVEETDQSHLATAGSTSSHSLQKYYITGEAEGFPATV
Androgen receptor (Homo sapiens), sequence (P10275 whole entry, looked up): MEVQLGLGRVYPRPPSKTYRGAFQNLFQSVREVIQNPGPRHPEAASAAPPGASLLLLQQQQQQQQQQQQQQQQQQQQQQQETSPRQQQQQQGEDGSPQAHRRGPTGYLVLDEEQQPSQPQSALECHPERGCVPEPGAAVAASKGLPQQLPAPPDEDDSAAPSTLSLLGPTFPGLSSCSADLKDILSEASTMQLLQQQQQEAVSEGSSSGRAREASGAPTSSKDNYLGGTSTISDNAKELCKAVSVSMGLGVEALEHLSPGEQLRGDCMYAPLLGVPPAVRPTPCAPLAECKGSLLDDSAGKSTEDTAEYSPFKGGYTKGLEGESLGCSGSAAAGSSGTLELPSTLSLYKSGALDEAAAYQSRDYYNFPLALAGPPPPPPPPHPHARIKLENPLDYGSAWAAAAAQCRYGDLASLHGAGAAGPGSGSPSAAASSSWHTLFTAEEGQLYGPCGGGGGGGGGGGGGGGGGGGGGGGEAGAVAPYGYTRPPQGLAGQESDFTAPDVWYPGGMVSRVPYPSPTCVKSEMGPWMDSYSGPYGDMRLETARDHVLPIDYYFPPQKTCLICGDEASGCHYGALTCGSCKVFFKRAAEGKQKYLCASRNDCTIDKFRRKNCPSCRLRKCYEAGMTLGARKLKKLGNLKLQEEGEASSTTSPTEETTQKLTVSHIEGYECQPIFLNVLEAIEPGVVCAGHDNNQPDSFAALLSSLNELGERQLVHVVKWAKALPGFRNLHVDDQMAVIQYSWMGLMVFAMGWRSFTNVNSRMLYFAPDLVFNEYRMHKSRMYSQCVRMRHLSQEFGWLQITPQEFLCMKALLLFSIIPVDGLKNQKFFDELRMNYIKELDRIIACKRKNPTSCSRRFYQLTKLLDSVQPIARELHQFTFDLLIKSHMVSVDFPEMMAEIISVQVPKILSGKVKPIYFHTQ
Thyrotropin receptor (Homo sapiens), sequence (P16473 whole entry, looked up): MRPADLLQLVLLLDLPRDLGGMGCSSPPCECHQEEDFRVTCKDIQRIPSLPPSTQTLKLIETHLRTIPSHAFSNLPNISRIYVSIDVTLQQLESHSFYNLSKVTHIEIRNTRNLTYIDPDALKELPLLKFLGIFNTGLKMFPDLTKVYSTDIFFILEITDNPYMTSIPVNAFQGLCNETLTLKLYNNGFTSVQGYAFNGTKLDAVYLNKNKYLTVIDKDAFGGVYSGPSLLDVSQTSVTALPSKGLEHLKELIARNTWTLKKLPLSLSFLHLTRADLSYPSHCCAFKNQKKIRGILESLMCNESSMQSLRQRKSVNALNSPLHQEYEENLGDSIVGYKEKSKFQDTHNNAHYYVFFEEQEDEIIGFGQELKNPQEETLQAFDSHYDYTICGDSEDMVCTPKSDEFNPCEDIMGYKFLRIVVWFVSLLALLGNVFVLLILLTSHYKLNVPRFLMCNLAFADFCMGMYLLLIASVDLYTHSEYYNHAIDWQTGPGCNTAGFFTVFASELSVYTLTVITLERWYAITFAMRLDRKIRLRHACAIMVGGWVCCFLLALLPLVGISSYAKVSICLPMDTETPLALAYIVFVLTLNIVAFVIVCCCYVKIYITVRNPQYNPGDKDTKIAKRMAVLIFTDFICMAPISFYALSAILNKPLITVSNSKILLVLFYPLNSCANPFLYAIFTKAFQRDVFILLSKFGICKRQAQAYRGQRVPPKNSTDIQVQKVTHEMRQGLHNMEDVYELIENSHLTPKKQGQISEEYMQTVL

Regarding `CCn1cc(C(=O)O)c(=O)c2cc3c(cc21)OCO3`, the Potency entry in assay [1], in assay [2], in assay [3], in assay [4], in assay [5] and in assay [6] was “inactive” each time.

As for `CC1=CC(=O)CC(C)(C)C1`, the Potency result in assay [1], in assay [4], in assay [5] and in assay [6] was “inactive” throughout. The Potency in assay [2] is 6.29 µM (active); in assay [3], 14.1 µM (active) and inactive.

As for `O=C(O)C1=NN(c2ccc(S(=O)(=O)O)cc2)C(=O)C1`, the Potency entry in assay [2], in assay [3], in assay [7], in assay [4], in assay [5] and in assay [6] was “inactive” each time.

As to `COc1ccccc1[N+](=O)[O-]`, the Potency entry in assay [2], in assay [3] and in assay [6] was “inactive” in each case.

In the case of `C=C1C[C@]23C[C@@]1(O)CC[C@H]2[C@@]12C=C[C@H](O)[C@@](C)(C(=O)O1)[C@H]2[C@@H]3C(=O)O`, the Potency result in assay [1], in assay [2], in assay [3], in assay [5] and in assay [6] was “inactive” in each case.

Turning to `Cc1ncc(CO)c(CO)c1O`, the Potency entry in assay [1], in assay [2], in assay [3], in assay [4], in assay [5] and in assay [6] was “inactive” throughout.

Take `CC(O)CNCC(C)O` (stereo not drawn): the Potency entry in assay [1], in assay [2], in assay [3], in assay [7], in assay [5] and in assay [6] was “inactive” in each case.

Take `Clc1cccc(Cl)c1NC1=NCCN1`: the Potency entry in assay [1], in assay [2], in assay [3], in assay [4], in assay [5] and in assay [6] was “inactive” each time.

In the case of `O=C(NCC1CCCCN1)c1cc(OCC(F)(F)F)ccc1OCC(F)(F)F` (stereo not drawn), the Potency entry in assay [1], in assay [2], in assay [3], in assay [4], in assay [5] and in assay [6] was “inactive” each time.

On to `Oc1ccc(Cc2ccccc2O)cc1`, for which the Potency result in assay [3], in assay [7], in assay [4], in assay [5] and in assay [6] was “inactive” each time.

On to `O=C1OC(=O)c2c(Cl)c(Cl)c(Cl)c(Cl)c21`, for which the Potency entry in assay [1], in assay [2], in assay [3], in assay [5] and in assay [6] was “inactive” in each case.

On to `CCCOC(=O)NCCCN(C)C`, for which the Potency entry in assay [1], in assay [2], in assay [3], in assay [4], in assay [5] and in assay [6] was “inactive” in each case.

For `CC(=O)OC(C)(C)C1CC=C(C)CC1` (stereo not drawn), the Potency entry in assay [2], in assay [3], in assay [7], in assay [5] and in assay [6] was “inactive” each time.

As to `O=c1c(O)c(-c2ccc(O)c(O)c2)oc2cc(O)cc(O)c12`, the Potency result in assay [2], in assay [3], in assay [5] and in assay [6] was “inactive” throughout. The Potency in assay [7] is 24.4 µM (active) and inactive.

As for `NC(N)=S`, the Potency result in assay [1], in assay [2], in assay [3], in assay [7], in assay [5] and in assay [6] was “inactive” in each case.

For the molecule `Cc1ccc(Cl)cc1`, the Potency entry in assay [2], in assay [3], in assay [7], in assay [5] and in assay [6] was “inactive” each time.

On to `CC(C)(C)NC[C@H](O)COc1nsnc1N1CCOCC1`, for which the Potency entry in assay [2], in assay [3] and in assay [6] was “inactive” each time.

`c1cnc2c(c1)ccc1cccnc12`: the Potency in assay [2] was 2.43 µM (active); in assay [6], 5.5 µM (active). For the same molecule, the Potency result in assay [5] is “inactive”.

Consider `Brc1ccc(Oc2ccc(Br)cc2)cc1`, for which the Potency result in assay [1], in assay [2], in assay [3], in assay [4] and in assay [6] was “inactive” throughout.

As to `N[C@@H](Cc1cc(I)c(Oc2ccc(O)c(I)c2)c(I)c1)C(=O)O`, the Potency entry in assay [1], in assay [2], in assay [3], in assay [7], in assay [5] and in assay [6] was “inactive” throughout.

On to `O=c1n(CCCN2CCN(c3cccc(Cl)c3)CC2)nc2ccccn12`, for which the Potency result in assay [1], in assay [3], in assay [4], in assay [5] and in assay [6] was “inactive” throughout. Also, in assay [2], the Potency is 24.3 µM (active).

`Nc1nc(N)c2nc(-c3ccccc3)c(N)nc2n1`: the Potency in assay [2] was 69.4 µM (active) and inactive. Also, the outcome in assay [8] was inactive. For the same molecule, the Potency entry in assay [3], in assay [7], in assay [4], in assay [5] and in assay [6] was “inactive” each time.

On to `Nc1cccc(N)n1`, for which the Potency entry in assay [1], in assay [2], in assay [3], in assay [7], in assay [5] and in assay [6] was “inactive” each time.

Regarding `Cc1cc(C)c(O)c(C)c1`, the Potency entry in assay [2], in assay [3], in assay [7], in assay [4], in assay [5] and in assay [6] was “inactive” each time.

Consider `CC[N+](CC)(CC(=O)Nc1c(C)cccc1C)Cc1ccccc1`, for which the Potency result in assay [2], in assay [3], in assay [4], in assay [5] and in assay [6] was “inactive” throughout.

As for `CCOC(=O)CC(=O)OCC`, the Potency result in assay [1], in assay [2], in assay [3], in assay [4], in assay [5] and in assay [6] was “inactive” in each case.

With `CC1(C)C(=O)N(Cl)C(=O)N1Cl`, the Potency entry in assay [1], in assay [2], in assay [3], in assay [7], in assay [5] and in assay [6] was “inactive” each time.

As for `COC(=O)CCCCC(=O)OC`, the Potency entry in assay [1], in assay [2], in assay [3], in assay [7] and in assay [6] was “inactive” throughout.

On to `OC[C@H]1O[C@@H](Oc2ccc(O)cc2)[C@H](O)[C@@H](O)[C@@H]1O`, for which the Potency result in assay [2], in assay [3], in assay [7], in assay [5] and in assay [6] was “inactive” each time.

With `O=C1O[C@H]([C@H](O)CO)C(O)=C1O`, the Potency result in assay [2], in assay [3], in assay [4], in assay [5] and in assay [6] was “inactive” in each case.

With `COc1ccc2cc3[n+](cc2c1OC)CCc1cc2c(cc1-3)OCO2`, the Potency in assay [1] was 4.89 µM (active) and 8.41 µM (active); in assay [2], 48.9 µM (active); in assay [6], 27.5 µM (active) and 26.6 µM (active). For the same molecule, the Potency entry in assay [3] and in assay [7] was “inactive” in each case.

In the case of `Cc1ccc(C(C)C)cc1`, the Potency result in assay [2], in assay [3], in assay [7], in assay [5] and in assay [6] was “inactive” throughout. For the same molecule, the outcome in assay [8] was inactive.

Regarding `Cc1ccc(C)c(S(=O)(=O)O)c1`, the Potency result in assay [1], in assay [2], in assay [3], in assay [5] and in assay [6] was “inactive” throughout.

Regarding `NC(=O)c1ncn([C@@H]2O[C@H](CO)[C@@H](O)[C@H]2O)n1`, the Potency entry in assay [1], in assay [2], in assay [3] and in assay [6] was “inactive” in each case.

On to `Cc1ccccc1C=O`, for which the Potency result in assay [2], in assay [3], in assay [7], in assay [4], in assay [5] and in assay [6] was “inactive” in each case.

For the molecule `CC1(C)[C@@H](O[C@H]2O[C@H](C(=O)O)[C@@H](O)[C@H](O)[C@H]2O[C@@H]2O[C@H](C(=O)O)[C@@H](O)[C@H](O)[C@H]2O)CC[C@]2(C)[C@H]3C(=O)C=C4[C@@H]5C[C@@](C)(C(=O)O)CC[C@]5(C)CC[C@@]4(C)[C@]3(C)CC[C@@H]12`, the Potency result in assay [1], in assay [2], in assay [3], in assay [4], in assay [5] and in assay [6] was “inactive” in each case.
